Experimental data reported in PubChem BioAssay AID1117319 (Southern Research Institute, 2015).
“And” between values parts separate entries of the source, which are not always exact repeats. Equal entries are not always repeated. Among all 260,000 compounds or so, about 1,500 (0.58%) were called active. Another 5% or so got no clear call; they are omitted.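 The calls were made as follows: active = inhibition above a set limit at one or more doses, reproduced on every date tested; inconclusive = results disagree between test dates, or hit never tested in dose response; inactive = the rest.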 The list is a sample of the results. Results with a measured potency or affinity are listed apart.

What follows are molecules tested against Virion infectivity factor (Human immunodeficiency virus type 1 group M subtype B (isolate BH10)) + Virion infectivity factor (Human immunodeficiency virus type 1 group M subtype B (isolate BRU/LAI)) + Virion infectivity factor (Human immunodeficiency virus type 1 group M subtype B (isolate PCV12)) + Virion infectivity factor (Human immunodeficiency virus type 1 group M subtype B (isolate HXB2)) + DNA dC->dU-editing enzyme APOBEC-3G (Homo sapiens) (UniProt P69720+P69721+P69722+P69723+Q9HC16) (assay: inhibitors of Vif binding to APOBEC3G peptide, primary screen, biochemical, TR-FRET, GST-Vif 1-94, biotin-A3G peptide, dose response retest (AID 1117319;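 also: Vif residues 1-94 fused to GST binding biotinylated APOBEC3G peptide 110-148; 0% = full assay without inhibitor and 100% = GST in place of GST-Vif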)). Settings: stronger effect = higher value.

inhibition, inactive:
O=C(c1ccco1)N1CCN(C(=O)C2Cc3ccccc3CN2S(=O)(=O)c2ccc(F)cc2)CC1 (stereo unspecified) -4.72%
CN(Cc1cccc2cnccc12)C(=O)c1cc(COc2ccc(F)cc2F)on1 -7.76%
COc1cccc(CN2CCN(Cc3cccc4c3OCO4)CC2CCO)c1 (stereo unspecified) -2.33%
CCOC(=O)C(C(=O)NCc1ccc(F)cc1)c1ncc(C(F)(F)F)cc1Cl (stereo unspecified) 5.68%
Nc1ncnc(Nc2cc(C(F)(F)F)cc(C(F)(F)F)c2)n1 11%
COc1ccc(C(=O)N/C(=C/c2cccnc2)C(=O)N2CCCCCC2)cc1OC 2.36%
COc1ccccc1C(=O)N/C(=C\c1ccc(Br)cc1)C(=O)NCCC(=O)O -1.86%
Cc1oc(/N=C/c2ccc(O)cc2O)c(C#N)c1C -3.01%
Cc1oc(/N=C/c2ccccc2O)c(C#N)c1C 6.98%
Clc1cccc(C2=NOC(c3nnc(-c4ccccc4)o3)C2)c1 (stereo unspecified) -9.96%
Cc1cc(C)c(OCCNC(=O)c2ccccc2Sc2ccccc2C#N)c(C)c1 -2.47%
CC(=O)Oc1ccc(N2C(=O)C3C4C=CC(O4)C3C2=O)cc1 (stereo unspecified) -0.5%
CCOC(=O)C1CCN(C(=O)c2ccc3c(SCC(=O)O)c4c(nc3c2)CCCC4)CC1 -8.86%
CCC(C)NC(=O)c1ccc2c(SCC(=O)O)c3c(nc2c1)CCCC3 (stereo unspecified) 7.55%
O=C(O)CSc1c2c(nc3cc(C(=O)N4CCCC4)ccc13)CCCC2 4.71%
CCCN(C(=O)c1ccc2c(SCC(=O)O)c3c(nc2c1)CCC3)c1cccc(C)c1 18.7%
COc1cccc(/C=C2\SC(=S)N(CC(=O)N(C)C3CCS(=O)(=O)C3)C2=O)c1 (stereo unspecified) 3.59%
Cc1c(Cl)cccc1Nc1nc(N)nc(CSC(=S)N2CCOCC2)n1 0.88%
NS(=O)(=O)c1ccc(CCNS(=O)(=O)c2ccccc2)cc1 22.8%
O=C(CSc1ccc2nnc(-c3ccncc3)n2n1)Nc1nccs1 -1.26%
O=S(=O)(NCCN1CCCC1)c1ccc(C(F)(F)F)cc1 1.25%
N#Cc1c(-c2cccc(Br)c2)cc(-c2ccco2)[nH]c1=O 15.1%
Cc1cc(-c2ccccc2)[nH]c(=O)c1C#N -1.26%
COc1ccc(-c2cc(C(F)(F)F)c(C#N)c(=O)[nH]2)cc1 -2.26%
N#Cc1c(-c2ccccc2)cc(-c2ccccc2)[nH]c1=O -8.66%
COC(=O)c1ccc(NC(=S)N2CCN(Cc3ccccc3)CC2)cc1 10.9%
O=C(c1ccc(COc2ccc3ccccc3c2)o1)N1N=C(C(F)F)CC1(O)C(F)F (stereo unspecified) -0.12%
COc1cc2[nH]c(=S)nc(NCc3ccc(C)cc3)c2cc1OC -6.65%
O=C1C(O)=CC(=C(c2ccccc2)c2ccccc2)c2ccccc21 15.1%
Cc1ccc2c(CC(=O)OCc3csc(C)n3)coc2c1 11.1%
COc1cccc(OC)c1C(=O)OCC(=O)NCC(C)C 14.3%
CC1(C)N([O-])C2=C(CCCC2)[N+]1=O 4.01%
CCC1(C)N([O-])C(C)=C(c2ccccc2)[N+]1=O (stereo unspecified) 4.55%
CCc1ccc(N(C(=O)c2csnn2)C(C(=O)NC(C)(C)C)c2ccccn2)cc1 (stereo unspecified) 0.91%
O=C(c1n[nH]c(=O)c2ccccc12)N1CCN(Cc2ccc3c(c2)OCO3)CC1 4.07%
CCN(CC(=O)Nc1c(F)cccc1F)C(=O)c1ccc(N2CCCC2=O)cc1 -13.8%
CCOC(=O)c1csc(NC(=O)c2cc3ccccc3o2)n1 0.78%
Cc1csc(NC(=O)c2cc3ccccc3o2)n1 0.57%
Cc1ccc(OCC(=O)NCc2ccc3c(c2)OCO3)c([N+](=O)[O-])n1 8.23%
CC(C)C(=O)Nc1nnc(Cc2ccccc2)s1 -2.22%
CCN1CCC(=NNC(=O)c2ccco2)CC1 5.57%
CNC(=O)CC12CC3CC(CC(C3)C1)C2 6.4%
CCOP(=O)(OCC)c1nc(-c2cccc([N+](=O)[O-])c2)oc1N1CCCCC1 5.71%
Cc1cc(C(=O)CSc2nnnn2C)c(C)n1CCc1ccc(F)cc1 15.4%
COc1ccc(CCn2c(C)cc(C(=O)CSc3nnnn3C)c2C)cc1 26.9%
CNC(=O)c1sccc1SCc1c(Cl)cccc1Cl -1.14%
CC1=C(C(=O)OCC(Cl)(Cl)Cl)N2C(=O)C(NC(=O)Cc3ccccc3)C2SC1 (stereo unspecified) 67.2%
Cc1nnc(SCC2=C(C(=O)O)N3C(=O)C(NC(=O)Cc4ccccc4)C3SC2)s1 (stereo unspecified) 7.27%
COc1ccccc1N1CC(C(=O)OCc2nc(N)nc(Nc3ccccc3)n2)CC1=O (stereo unspecified) 15.4%
CC1(C(=O)N2CCOCC2)CCCCC1 -0.21%
Cc1cc(C)cc(OCC(=O)Nc2cc(C)on2)c1 0.63%
CCn1c(CNC(=O)c2cccc(C)c2)nnc1SCC(=O)NC1=NCCS1 -12%
CCOC(=O)N1CCN(C(=O)COc2ccc(S(=O)(=O)NC(C)C)cc2)CC1 -4.61%
CCCNS(=O)(=O)c1ccc(OCC(=O)N2CCC(C(=O)OCC)CC2)cc1 -4.14%
O=C(Nc1ccc2c(c1)OCCO2)c1ccc(Cl)cc1 -3.98%
CC(=O)c1cc2c(cc1NC(=O)c1cccc(S(=O)(=O)N3CCN(C)CC3)c1)OCO2 -12.7%
C/C(=N\NC(=O)c1ccc(=O)[nH]n1)c1cccnc1 3.66%
COc1ccc(-c2csc(COC(=O)C(C)(C)C)n2)cc1 -3.51%
CC(C)(C)C(=O)OCc1nc(-c2ccc(Cl)cc2)cs1 -5.87%
N#C/C(=C\c1ccc(-c2cccc([N+](=O)[O-])c2)o1)C(=O)Nc1nc(-c2cccs2)cs1 3.46%
Cc1cccc(NC(=O)CN(C)S(=O)(=O)c2cccc3cccnc23)c1 2.4%
Cc1cc(C#N)c(C)c(SCc2[nH]nc3c2C(c2ccccc2)C(C#N)=C(N)O3)n1 (stereo unspecified) 7.14%
COC(=O)c1ccccc1NC(=O)CN1CCC(C)CC1 26.5%
Cc1c(NC2=C(Cl)C(=O)N(c3ccccc3)C2=O)c(=O)n(-c2ccccc2)n1C 6.24%
COCCN(C(=O)COC(=O)CSc1cc(C)ccc1C)c1c(N)n(Cc2ccccc2)c(=O)[nH]c1=O -5.52%
CC(=O)Nc1ccc2c(c1)OCCOCCOc1cc(NC(C)=O)ccc1OCCOCCOCCO2 30.1%
CC(=O)Nc1ccc2c(c1)OCCO2 -3.04%
O=C(O)c1cccc(-n2cccc2C=C2C(=O)c3ccccc3C2=O)c1 29.9%
COc1ccc(-n2cccc2/C=C/[N+](=O)[O-])cc1 20.8%
CC(C)[C@H](NC(=O)OCc1ccccc1)C(=O)OCC(=O)N1CCN(c2ccc(F)cc2)CC1 -1.08%
CCNc1nc(ON=C(C)C)nc(N(C)C)n1 -7.57%
CCC(C)NC(=O)c1ccc(CSCc2ccccc2Cl)o1 (stereo unspecified) 2.45%
COc1ccc(OC)c(Nc2nc(-c3sc(N)nc3C)cs2)c1 7.55%
COc1ccc(OC)c(Nc2nc(-c3cccs3)cs2)c1 3.68%
Cc1ccc(C2/C(=C(\O)c3ccc4c(c3)OCCO4)C(=O)C(=O)N2CC2CCCO2)cc1 (stereo unspecified) -0.97%
COc1ccc(/C(C)=N/NC(=O)CNC(=O)c2cccnc2)c(OC)c1 3.46%
COc1ccc(OC)c(NC(=O)NC2CCCCCCC2)c1 -6.56%
COc1ccccc1C(=O)N1CCCC(c2nc(-c3cc(OC)c(OC)c(OC)c3)no2)C1 (stereo unspecified) -8.18%
CC1=C(C(=O)Nc2ccccc2C)C(c2ccc(C)o2)n2c(s/c(=C/c3ccccc3)c2=O)=N1 (stereo unspecified) 29.2%
CC1=C(C(=O)Nc2ccccc2)C(c2ccc(C)o2)n2c(s/c(=C/c3ccccc3)c2=O)=N1 (stereo unspecified) 12.7%
CCOC(=O)C1=C(c2ccccc2)N=c2s/c(=C\c3ccc(O)cc3)c(=O)n2C1c1cccs1 (stereo unspecified) -10.4%
CCOC(=O)C1=C(c2ccccc2)N=c2s/c(=C\c3cccc(O)c3)c(=O)n2C1c1cccs1 (stereo unspecified) -2.23% and -5.42%
COc1ccc(C2C(C(C)=O)=C(C)N=c3s/c(=C\c4ccco4)c(=O)n32)c(OC)c1 (stereo unspecified) 31.2%
CCOC(=O)C1=C(C)N=c2s/c(=C/c3ccccc3)c(=O)n2C1c1ccc(OC)c(OC)c1 (stereo unspecified) 1.78%
COc1cccc(CNC(=O)CSCc2cnn(-c3ccccc3)c2-n2cccc2)c1 2.53% and 7.19%
CC(=O)c1cnc2n(c1=O)CCS2 -2.48%
COc1ccc(C(CC(=O)c2ccc(C)cc2)C(C#N)C#N)cc1OC (stereo unspecified) -6.99%
O=C(O)CCCNC(=O)OCc1ccccc1 -2.72%
CC1CCN(S(=O)(=O)c2ccc(S(=O)(=O)NCC3COCCO3)cc2)CC1 (stereo unspecified) 8.23%
CCNS(=O)(=O)c1ccc(CCC(=O)O)cc1 -1.11%
CCN(CC)S(=O)(=O)c1ccc(N2CC(C(=O)NCCC3=CCCCC3)CC2=O)cc1 (stereo unspecified) -3.38%
